Screen size: about 360,000 compounds; about 25,000 (6.9%) were called active. Roughly 9% stayed inconclusive and do not appear here. Many of the other results were omitted from the sample, so actives are more common in it than they were. Unmarked numbers belong to inactive results. The call rests on the fitted dose curve; in most records, active means well fitted inhibition curve with a large enough effect; inconclusive means small, poorly fitted or top-dose-only effect; inactive means flat fitted curve, though single readings scatter.
Biological target: Luciferin 4-monooxygenase (Photinus pyralis) (UniProt P08659)
Sequence (P08659 whole entry, looked up): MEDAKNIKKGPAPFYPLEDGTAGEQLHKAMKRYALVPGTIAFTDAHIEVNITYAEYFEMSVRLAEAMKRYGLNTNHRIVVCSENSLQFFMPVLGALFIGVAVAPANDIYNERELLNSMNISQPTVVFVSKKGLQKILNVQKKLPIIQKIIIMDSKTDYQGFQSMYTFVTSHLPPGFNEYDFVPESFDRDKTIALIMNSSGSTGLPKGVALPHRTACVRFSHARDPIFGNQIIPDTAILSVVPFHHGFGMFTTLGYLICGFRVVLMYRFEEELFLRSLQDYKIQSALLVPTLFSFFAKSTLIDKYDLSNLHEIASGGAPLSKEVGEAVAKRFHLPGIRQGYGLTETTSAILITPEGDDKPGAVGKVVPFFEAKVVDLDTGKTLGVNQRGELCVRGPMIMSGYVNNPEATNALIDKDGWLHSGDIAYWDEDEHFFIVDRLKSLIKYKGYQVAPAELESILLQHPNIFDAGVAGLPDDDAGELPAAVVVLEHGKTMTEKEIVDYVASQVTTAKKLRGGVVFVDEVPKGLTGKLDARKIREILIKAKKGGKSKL
Test: qHTS profiling assay for firefly luciferase inhibitor/activator using purifed enzyme and Km concentrations of substrates (counterscreen for miR-21 project); further: nearly all actives have a fitted effect of over 55% in size;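 on activity change, negative = inhibition: plate controls were vehicle for no effect and reference inhibitor for full effect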
Conditions: purified FLuc, luminescence inhibition; series mostly up to 57.5 µM; activity change, negative = inhibition: at the top concentration
How it was run: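 Purified P. pyralis luciferase (10nM final) with 10uM D-luciferin and 10uM ATP (Km levels) in 50mM Tris acetate pH 7.5, 10mM Mg acetate, 0.01% Tween-20, 0.05% BSA; qHTS 6-point titration, ~60 µM downward; luminescence read.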
Potency means the concentration at half of the fitted maximal effect.

Point of comparison: `COc1ccc(CCC(=O)OCC(=O)Nc2ccc(C)c(S(=O)(=O)N(C)C)c2)cc1`, “activity change, negative = inhibition” value -10.3%. Against it:
- CCn1c(SCC(=O)N/N=C/C=C/c2ccccc2[N+](=O)[O-])nnc1-c1ccccc1 — higher, -1.86%
- Cc1ccc(Cn2c(SCC(=O)N/N=C/c3ccccc3OCC(=O)O)nc3ccccc32)cc1 — lower, -19.8%
- CNC(=O)c1csc(Cc2c(Cl)sc3ccc(Cl)cc23)n1 — higher, -1.07%
- O=C(COC(=O)c1ccccc1C(=O)c1ccccc1)c1ccco1 — higher, 1.88%
- O=C(OCC(=O)N1CCN(C(=O)c2ccco2)CC1)c1ccc(Cl)c(Cl)c1 — higher, 3.62%
- O=C(COC(=O)c1ccco1)NCc1ccc(Cl)cc1 — lower, -13.8%
- O=C(OCC(=O)N1CCCC1)c1ccco1 — higher, 4.45%
- C[C@@H](NC(=O)[C@@H]1Cc2ccccc2CN1)C(=O)NC1CCCC1 — higher, 0.763%
- COc1ccccc1CNC(=O)c1cc(=O)c2ccccc2o1 — lower, -11.9%
- CCOC(=O)c1sc(N)c(C#N)c1COC(=O)C1=COCCO1 — higher, -1.27%
- CN(CC(=O)Nc1c(Cl)cccc1Cl)C(=O)CC1OC(=O)c2ccccc21 (stereo unspecified) — higher, 3.1%
- CCOc1ccc(N(CC)S(=O)(=O)N2CCCC(C(=O)NCc3ccc(SC)cc3)C2)cc1 (stereo unspecified) — lower, -13.4%
- Cc1oc2c(c1C(=O)Nc1ccc(F)c(F)c1)C1=NCCN1C=N2 — higher, 0.154%
- CCOC(=O)Cn1c(=O)n(C2CCCCC2)c2nc(-c3cccc(OC)c3)nc(C(N)=O)c21 — higher, 1.49%
- COc1ccc(CNC(=O)c2cc3c(-c4ccccc4F)nn(C)c3s2)c(OC)c1 — higher, 2.08%
- CCOC(=O)C1CCCN(C(=O)c2ccc(-n3ccc4ccccc43)s2)C1 (stereo unspecified) — lower, -16.1%
- Cc1ccc(/C=C/C(=O)OCC(=O)NCc2ccc(Cl)cc2)o1 — higher, -2.85%
- CCC(=O)N1CCc2cc(Br)cc(S(=O)(=O)NCc3ccc(Cl)cc3)c21 — higher, -8.46%
- CCCNC(=O)c1ccc2c(c1)ncn2-c1ccc(C)cc1C — higher, 1.1%
- C=CCNC(=O)c1ccc(C)c(Br)c1 — higher, -2.07%
- COc1cccc(CNC(=O)C(NS(=O)(=O)c2ccc3nc(C)sc3c2)C(C)C)c1 (stereo unspecified) — higher, -1.94%
- COc1ccc(Cl)cc1NC(=O)CN(C)C(=O)CNC(=O)C12CC3CC(CC(C3)C1)C2 — higher, -0.933%
- COc1ccc(OC)c(/C(C)=N\NC(=O)c2cc3cc(Cl)ccc3n2C)c1 — higher, 0.109%
- NC(=O)NCCCC(=O)O — higher, 0.395%
- CSc1ncc(C(=O)NCc2ccccc2Cl)c(C(F)(F)F)n1 — higher, 1.14%
- Cc1cccc(C)c1OCCN1CCOCC1 — higher, 2.23%
- CCn1c2ccc(F)cc2c2nnc(SCCN3CCOCC3)nc21 — higher, 4.01%
- Cc1ccc(NC(=O)CNCc2ccccn2)cc1S(=O)(=O)N(C)C — higher, 0.098%
- Cc1ccc(C(=O)Nc2ccc(C(=O)O)cc2)cc1S(=O)(=O)Nc1ccccc1 — lower, -16.6%
- Cc1ccc(C(=O)Nc2ccc(NC(=O)c3cccs3)cc2)c(C)c1 — higher, 0.511%
- Cc1cc(C)c(/C=C/c2onc(C)c2S(=O)(=O)N2CCC(C(=O)Nc3ccc(Cl)cc3C)CC2)c(C)c1 — higher, -0.359%
- COc1ccc(C(=O)CSc2c(C(C)C)cnc3c2c(=O)n(C)c(=O)n3C)cc1 — higher, 1.21%
- O=C(CSc1nc2nccnc2c(=O)n1CCc1c[nH]c2ccccc12)Nc1ccccc1F — lower, -13.8%
- O=C(CN1CCN(Cc2ccc(Cl)cc2)C1=O)NCc1ccc(F)cc1 — higher, -3.28%
- COc1ccc(N2C(=O)CS(=O)(=O)C23C(=O)N(Cc2ccc(C)cc2)c2ccccc23)cc1Cl (stereo unspecified) — higher, 5.02%
- O=S(=O)(NCCS(=O)(=O)N1CCN(c2ccccc2)CC1)c1ccc(Cl)cc1 — higher, 0.0657%
- CN(C)c1cc[n+](Cc2ccccc2)cc1 — higher, -1.97%
- CSc1c(SCc2ccccc2)cnn(Cc2ccccc2)c1=O — lower, -18.5%

With `CCn1c(SCC(=O)N/N=C/c2ccccc2OCC(=O)O)nnc1-c1ccc(C(C)(C)C)cc1` the Potency was 26.9 µM (active).
With `CCc1ccc(C(=O)COC(=O)c2ccco2)cc1` the Potency was 0.478 µM (active).
With `CCN(CC)c1ccc(C(=O)OCC(=O)c2ccco2)cc1` the Potency was 15.1 µM (active).
With `Brc1ccccc1C1N=C(c2ccccc2)NO1` (stereo unspecified) the Potency was 19 µM (active).
`N#Cc1ccc(C2N=C(c3ccccc3)NO2)cc1` (stereo unspecified) was tested, and the Potency was 10.7 µM (active).
`CCN(Cc1ccccc1)C(=O)CCS(=O)(=O)c1ccc2c(c1)oc(=O)n2C` was tested, and the Potency was “inactive”.
With `C=CCNC(=O)c1ccc2c3n(nc2c1)-c1ccc(C)cc1CO3` the Potency was 2.39 µM (active).
`C/C(=N/NC(=O)c1cc(Cl)ccc1O)C12CC3CC(CC(C3)C1)C2` was tested, and the Potency was 15.1 µM (active).
For `Cc1cc2nc(SCCN3CCOCC3)[nH]c2cc1C`, the Potency was 19 µM (active).
For `Cc1ccc(NC(=O)c2cccs2)cc1S(=O)(=O)N(C)C`, the Potency was 15.1 µM (active).
For `Cc1ccc(C(=O)Nc2ccc(C)c(S(=O)(=O)N(C)C)c2)s1`, the Potency was 1.9 µM (active).
For `CC1=NN(Cc2ccccc2)C(=O)/C1=C/c1ccc(N(C)C)cc1`, the Potency was 6.75 µM (active).

Reference: PubChem BioAssay AID588342 (National Center for Advancing Translational Sciences (NCATS), 2011)
